# Data: the supplement of paper PMC7530171
# Counter-ions that a name gives are not always drawn. ± gives the standard deviation.
# System: THP-1
# Assay: THP-1 cell loss relative to DMSO control; higher = more host cell loss (toxicity); extreme values may be limits of the assay
# Settings: 10 µM; 4 days; infection: M. tuberculosis H37Rv
# Protocol: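 OICR kinase inhibitor library screened in duplicate at 10 uM against M. tuberculosis-infected THP-1 macrophages, 4 days at 37 C. THP-1 cell loss (cytotoxicity or loss of adherence) was quantified from Hoechst-stained nuclei counts by high-content imaging and normalised to the 1% DMSO control; 100 = complete loss of host cells.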
row,SMILES,THP-1 cell loss
1,CC(=O)Nc1cccc(-n2c(=O)n(C3CC3)c(=O)c3c(Nc4ccc(I)cc4F)n(C)c(=O)c(C)c32)c1,100%
2,Cc1ccc(C(=O)Nc2cccc(C(F)(F)F)c2)cc1-c1ccc2nc(NCCN3CCOCC3)ncc2c1,100%
3,Cc1ccc([N+](=O)[O-])cc1S(=O)(=O)N(C)/N=C/c1cnc2ccc(Br)cn12 [PIK-75 hydrochloride],100%
4,C[C@@H]1CCN(C(=O)CC#N)C[C@@H]1N(C)c1ncnc2[nH]ccc12,9.64 ± 8.9%
5,NC(=O)c1sc2c([N+](=O)[O-])cc(C(F)(F)F)cc2[n+]1[O-] [Cyclapolin 9],35.6 ± 12%
6,COc1cc2ncn(-c3cc(OCc4ccccc4C(F)(F)F)c(C(N)=O)s3)c2cc1OC,12.2 ± 11%
7,O=C(NCCCNc1nc(Nc2cccc(NC(=O)N3CCCC3)c2)ncc1I)c1cccs1,100%
8,O=C1NCCc2[nH]c(-c3ccncc3)cc21,100%
9,CN1CCN(c2ccc3nc(-c4c(N)c5c(F)cccc5[nH]c4=O)[nH]c3c2)CC1 [Dovitinib],100%
10,CS(=O)(=O)N1CCN(Cc2cc3nc(-c4cccc5[nH]ncc45)nc(N4CCOCC4)c3s2)CC1 [GDC-0941 bismesylate],38 ± 2.2%
11,CCN(CC)CC1CCN(c2ncc3ncnc(Nc4ccc(F)c(Cl)c4)c3n2)CC1 [BIBU 1361 dihydrochloride],100%
12,N#C/C(=C(/N)Sc1ccc(N)cc1)c1ccccc1C(F)(F)F,78.2 ± 4.7%
13,NC(=O)Nc1cc(-c2cccc(F)c2)sc1C(=O)N[C@H]1CCCNC1 [AZD-7762 hydrochloride],100%
14,O=c1cc(N2CCOCC2)oc2c(-c3ccccc3)cccc12,59.5 ± 13%
15,Cc1ncc(-c2ccnc(Nc3ccc(S(C)(=O)=O)cc3)n2)n1C(C)C,100%
16,O=C1NC(=O)/C(=C/c2ccc3c(c2)OC(F)(F)O3)S1,7.44 ± 3.3%
17,Nc1nc(Nc2ccc(S(N)(=O)=O)cc2)nn1C(=O)c1c(F)cccc1F,100%
18,COc1ccc(-c2ccc3ncc4c(c3c2)n(-c2ccc(N3CCNCC3)c(C(F)(F)F)c2)c(=O)n4C)cn1,100%

row,SMILES,THP-1 cell loss
1,COc1cc(F)c(F)c(Nc2ccc(I)cc2F)c1NS(=O)(=O)C1(C[C@H](O)CO)CC1,84.9 ± 1%
2,Cc1cc(C(=O)N2CCN(c3cccc(Cl)c3)CC2)n(-c2ccccc2)n1,23.2 ± 25%
3,Cc1ccc(NC(=O)c2ccc(CN3CCN(C)CC3)cc2)cc1Nc1nccc(-c2cccnc2)n1 [Imatinib (free base)],3.31 ± 4.7%
4,Cc1cc(N2CCOCC2)cc2[nH]c(-c3c(NC[C@@H](O)c4cccc(Cl)c4)cc[nH]c3=O)nc12,21.7 ± 10%
5,Cc1cc(Nc2nc(N[C@@H](C)c3ncc(F)cn3)ncc2Cl)[nH]n1,4.08 ± 4.6%
6,COC(=O)Nc1ccc(-c2nc(N3CCOCC3)c3cnn(C4CCN(C(=O)OC)CC4)c3n2)cc1,35.6 ± 0.38%
7,CS(=O)(=O)c1cccc(CNc2nc(Nc3ccc4c(c3)CCC(=O)N4)ncc2C(F)(F)F)c1,56.3 ± 6%
8,Oc1c2ccccc2c2c3c(cccc13)N=N2,19.8 ± 16%
9,COc1cc2ncnc(Nc3ccc(Oc4ccccc4)cc3)c2cc1OC,0%
10,COc1ccc(-c2cc3nccn3c(Nc3ncccc3C(N)=O)n2)cc1OC [BAY 61-3606 hydrochloride],100%
11,O=C(NC[C@H](O)CO)c1ccncc1Nc1ccc(I)cc1F,100%
12,O=C(Nc1c[nH]nc1-c1nc2ccc(CN3CCOCC3)cc2[nH]1)NC1CC1,100%
13,Cc1ccc(NC(=O)c2cccc(N(C)C)c2)cc1NC(=O)c1ccc(O)cc1,3.71 ± 3.8%
14,NC(=O)c1ccc(N(C(N)=O)c2c(F)cccc2F)nc1-c1ccc(F)cc1F,10.1 ± 4.9%
15,COc1cc2nccc(Oc3ccc(NC(=O)NC4CC4)c(Cl)c3)c2cc1C(N)=O,20.6 ± 14%
16,Oc1cc(-c2nc(-c3ccccc3)[nH]c2-c2ccncc2)ccc1Cl,100%
17,C/C(=N\N=C(N)N)c1ccc(NC(=O)c2cc3cccc([N+](=O)[O-])c3[nH]2)cc1,0%
